The values below come from paper PMC10812921, “Transcriptional Coactivator BOB1 (OBF1, OCA-B) Modulates the Specificity of DNA Recognition by the POU-Domain Factors OCT1 and OCT2 in a Monomeric Configuration”.

Experiment [1] concerns the target POU1 (OCT1 POU domain);BOB1 (OBF1, OCA-B) (human;human, UniProt P14859;Q16633 260-458;1-256, |). Briefly: EMSA-SELEX-seq; with BOB1 (ternary complex band); 20 mM Tris-HCl pH 7.6, 140 mM NaCl, 10% glycerol, 0.5 mM EDTA, 0.05% Triton X-100, 0.1 mg/mL BSA, 0.1 mg/mL poly(dI-dC), 5 mM DTT, room temperature, 20 min; high values mean tight binding. The note with it: protein: recombinant;recombinant; copies: 1;1; dsDNA, one strand shown. The method in brief:
(§1)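 Binding preference is reported as the percentage of sequenced 8-mers that match a motif pattern. Tagged POU-domain proteins were made in E. coli BL21, purified under denaturing conditions and renatured. A 30 ng portion was combined with 300 ng of a PCR-amplified double-stranded random 35-nt library, with or without 28 ng coactivator protein, in 20 μL Tris–HCl pH 7.6 binding buffer for 20 min at RT. Complex bands were excised from native 6% PAGE, eluted and PCR-amplified over four rounds before Illumina sequencing.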

Experiment [2] addresses T1, POU2 (OCT2 POU domain);BOB1 (OBF1, OCA-B) (human;human, UniProt P09086;Q16633 175-386;1-256, |).
T1 sequence 1: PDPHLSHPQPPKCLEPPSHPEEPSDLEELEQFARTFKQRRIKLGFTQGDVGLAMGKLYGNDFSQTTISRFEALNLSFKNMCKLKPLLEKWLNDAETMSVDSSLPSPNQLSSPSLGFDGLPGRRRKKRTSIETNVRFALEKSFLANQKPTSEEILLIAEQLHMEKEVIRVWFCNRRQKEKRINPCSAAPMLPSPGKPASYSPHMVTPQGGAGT
T1 sequence 2: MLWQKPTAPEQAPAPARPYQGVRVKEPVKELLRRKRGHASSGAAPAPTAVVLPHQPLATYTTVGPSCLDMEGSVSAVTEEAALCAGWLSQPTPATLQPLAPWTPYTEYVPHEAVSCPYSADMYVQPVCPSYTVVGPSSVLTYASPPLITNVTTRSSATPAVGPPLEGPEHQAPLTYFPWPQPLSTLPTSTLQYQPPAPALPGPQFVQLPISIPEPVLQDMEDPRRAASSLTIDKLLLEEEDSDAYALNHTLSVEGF
The experiment is described as above. The following applies: protein: recombinant;recombinant; copies: 1;1; dsDNA, one strand shown. Put shortly:
as §1

In a further experiment the target is POU1 (OCT1 POU domain) (human, UniProt P14859 260-458). Briefly: EMSA-SELEX-seq; no BOB1; 20 mM Tris-HCl pH 7.6, 140 mM NaCl, 10% glycerol, 0.5 mM EDTA, 0.05% Triton X-100, 0.1 mg/mL BSA, 0.1 mg/mL poly(dI-dC), 5 mM DTT, room temperature, 20 min; high values mean tight binding. The note with it: protein: recombinant; dsDNA, one strand shown. Put shortly: as §1
Chain of POU1 (OCT1 POU domain) (P14859 260-458): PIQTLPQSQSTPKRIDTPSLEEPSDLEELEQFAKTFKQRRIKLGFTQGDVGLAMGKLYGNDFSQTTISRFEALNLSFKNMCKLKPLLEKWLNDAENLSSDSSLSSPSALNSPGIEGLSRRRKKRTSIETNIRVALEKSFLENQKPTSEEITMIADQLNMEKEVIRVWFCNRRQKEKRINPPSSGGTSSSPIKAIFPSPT

For a further experiment, the target named is T2, POU2 (OCT2 POU domain) (human, UniProt P09086 175-386).
T2 sequence: T1 sequence 1
The description is as above. The note with it: protein: recombinant; dsDNA, one strand shown. Put shortly:
as §1

Take ACCCAAAC: the binding signal in experiment [1] is 0.0164 % of ANNNNAAN 8-mers; in experiment [2], 0.0107 % of ANNNNAAN 8-mers.

For ACCGAAAC, the binding signal in the experiment with POU1 (OCT1 POU domain) was 0.0107 % of ANNNNAAN 8-mers; with POU2 (OCT2 POU domain), 0.0132 % of ANNNNAAN 8-mers; in experiment [1], 0.0125 % of ANNNNAAN 8-mers.

For the sequence ACCTCAAG, the figures for the binding signal (with POU1 (OCT1 POU domain); with POU2 (OCT2 POU domain); in experiment [1]) were 0.0141 % of ANNNNAAN 8-mers, 0.0127 % of ANNNNAAN 8-mers and 0.0156 % of ANNNNAAN 8-mers, respectively.

As for AAGCAAAA, the binding signal with POU1 (OCT1 POU domain) was 0.142 % of ANNNNAAN 8-mers; in the experiment with POU2 (OCT2 POU domain) it was 0.0898 % of ANNNNAAN 8-mers; in experiment [1] it was 0.204 % of ANNNNAAN 8-mers; in experiment [2], 0.106 % of ANNNNAAN 8-mers.

In the case of ACCACAAC, the binding signal with POU1 (OCT1 POU domain) was 0.0107 % of ANNNNAAN 8-mers; with POU2 (OCT2 POU domain) it was 0.0132 % of ANNNNAAN 8-mers.

For the sequence AGGGGAAA, the binding signal with POU1 (OCT1 POU domain) is 0.101 % of ANNNNAAN 8-mers; with POU2 (OCT2 POU domain) it was 0.0794 % of ANNNNAAN 8-mers; in experiment [1] it was 0.109 % of ANNNNAAN 8-mers; in experiment [2], 0.0826 % of ANNNNAAN 8-mers.

As to ACCGCAAC, the binding signal with POU1 (OCT1 POU domain) is 0.0114 % of ANNNNAAN 8-mers; in experiment [2] it was 0.0157 % of ANNNNAAN 8-mers.

On to ACGCCAAG, for which the figures for the binding signal (with POU1 (OCT1 POU domain); with POU2 (OCT2 POU domain); in experiment [2]) were 0.0145 % of ANNNNAAN 8-mers, 0.0167 % of ANNNNAAN 8-mers and 0.014 % of ANNNNAAN 8-mers, respectively.

Consider ACCCGAAC, for which the binding signal with POU1 (OCT1 POU domain) was 0.0111 % of ANNNNAAN 8-mers; in the experiment with POU2 (OCT2 POU domain) it was 0.0109 % of ANNNNAAN 8-mers; in experiment [2] it was 0.0132 % of ANNNNAAN 8-mers.

For the sequence ACGCCAAC, the results for the binding signal (in the experiment with POU2 (OCT2 POU domain); in experiment [1]) were 0.0115 % of ANNNNAAN 8-mers and 0.0121 % of ANNNNAAN 8-mers, respectively.

Turning to AGAGAAAT, the binding signal was 0.0679 % of ANNNNAAN 8-mers with POU1 (OCT1 POU domain), 0.0708 % of ANNNNAAN 8-mers with POU2 (OCT2 POU domain), 0.0753 % of ANNNNAAN 8-mers in experiment [1] and 0.0784 % of ANNNNAAN 8-mers in experiment [2].

Regarding AGATTAAC, the binding signal with POU1 (OCT1 POU domain) is 0.0885 % of ANNNNAAN 8-mers; with POU2 (OCT2 POU domain) it was 0.0863 % of ANNNNAAN 8-mers; in experiment [1], 0.0414 % of ANNNNAAN 8-mers; in experiment [2] it was 0.0495 % of ANNNNAAN 8-mers.

As for AACGCAAC, the values for the binding signal (in the experiment with POU1 (OCT1 POU domain); with POU2 (OCT2 POU domain); in experiment [2]) were 0.013 % of ANNNNAAN 8-mers, 0.0201 % of ANNNNAAN 8-mers and 0.0182 % of ANNNNAAN 8-mers, respectively.

Regarding ATACAAAA, the binding signal with POU1 (OCT1 POU domain) is 0.144 % of ANNNNAAN 8-mers; with POU2 (OCT2 POU domain) it was 0.0857 % of ANNNNAAN 8-mers; in experiment [1], 0.195 % of ANNNNAAN 8-mers; in experiment [2], 0.105 % of ANNNNAAN 8-mers.

Consider AGCTCAAC, for which the results for the binding signal (in the experiment with POU2 (OCT2 POU domain); in experiment [1]; in experiment [2]) were 0.0132 % of ANNNNAAN 8-mers, 0.0101 % of ANNNNAAN 8-mers and 0.0231 % of ANNNNAAN 8-mers, respectively.

Regarding ACTGCAAC, the figures for the binding signal (with POU1 (OCT1 POU domain); with POU2 (OCT2 POU domain); in experiment [1]) were 0.0114 % of ANNNNAAN 8-mers, 0.0155 % of ANNNNAAN 8-mers and 0.0199 % of ANNNNAAN 8-mers, respectively.

As for AATACAAC, the binding signal is 0.0412 % of ANNNNAAN 8-mers with POU1 (OCT1 POU domain), 0.0403 % of ANNNNAAN 8-mers with POU2 (OCT2 POU domain), 0.0336 % of ANNNNAAN 8-mers in experiment [1] and 0.0545 % of ANNNNAAN 8-mers in experiment [2].

As for ACCGGAAG, the binding signal in the experiment with POU2 (OCT2 POU domain) is 0.0127 % of ANNNNAAN 8-mers; in experiment [2], 0.0124 % of ANNNNAAN 8-mers.

Consider ACTTAAAA, for which the binding signal is 0.0587 % of ANNNNAAN 8-mers with POU1 (OCT1 POU domain), 0.0524 % of ANNNNAAN 8-mers with POU2 (OCT2 POU domain), 0.0464 % of ANNNNAAN 8-mers in experiment [1] and 0.052 % of ANNNNAAN 8-mers in experiment [2].

Take ACCCCAAG: the figures for the binding signal (in the experiment with POU2 (OCT2 POU domain); in experiment [1]) were 0.0115 % of ANNNNAAN 8-mers and 0.0105 % of ANNNNAAN 8-mers, respectively.

Consider ACGTAAAG, for which the binding signal was 0.0416 % of ANNNNAAN 8-mers with POU1 (OCT1 POU domain), 0.0409 % of ANNNNAAN 8-mers in the experiment with POU2 (OCT2 POU domain), 0.0667 % of ANNNNAAN 8-mers in experiment [1] and 0.0479 % of ANNNNAAN 8-mers in experiment [2].

In the case of AACCCAAG, the binding signal in the experiment with POU1 (OCT1 POU domain) is 0.0111 % of ANNNNAAN 8-mers; with POU2 (OCT2 POU domain) it was 0.015 % of ANNNNAAN 8-mers; in experiment [1], 0.0144 % of ANNNNAAN 8-mers.

AGAATAAG: the binding signal with POU1 (OCT1 POU domain) was 0.0686 % of ANNNNAAN 8-mers; in the experiment with POU2 (OCT2 POU domain) it was 0.101 % of ANNNNAAN 8-mers; in experiment [1], 0.0527 % of ANNNNAAN 8-mers; in experiment [2] it was 0.0702 % of ANNNNAAN 8-mers.

In the case of ACCACAAT, the binding signal was 0.0179 % of ANNNNAAN 8-mers with POU1 (OCT1 POU domain), 0.0178 % of ANNNNAAN 8-mers in the experiment with POU2 (OCT2 POU domain), 0.0199 % of ANNNNAAN 8-mers in experiment [1] and 0.0215 % of ANNNNAAN 8-mers in experiment [2].

For the sequence ATCTTAAA, the binding signal with POU1 (OCT1 POU domain) is 0.0648 % of ANNNNAAN 8-mers; with POU2 (OCT2 POU domain), 0.0552 % of ANNNNAAN 8-mers; in experiment [1], 0.0515 % of ANNNNAAN 8-mers; in experiment [2], 0.0636 % of ANNNNAAN 8-mers.

ACCGCAAG: the binding signal with POU1 (OCT1 POU domain) is 0.0114 % of ANNNNAAN 8-mers; with POU2 (OCT2 POU domain) it was 0.0127 % of ANNNNAAN 8-mers; in experiment [1], 0.0176 % of ANNNNAAN 8-mers.

As for ACACCAAC, the values for the binding signal (in the experiment with POU2 (OCT2 POU domain); in experiment [1]; in experiment [2]) were 0.0127 % of ANNNNAAN 8-mers, 0.0113 % of ANNNNAAN 8-mers and 0.0107 % of ANNNNAAN 8-mers, respectively.

With ACCCTAAC, the binding signal was 0.0107 % of ANNNNAAN 8-mers with POU1 (OCT1 POU domain), 0.0121 % of ANNNNAAN 8-mers with POU2 (OCT2 POU domain) and 0.0157 % of ANNNNAAN 8-mers in experiment [2].

AAGCCAAC: the binding signal is 0.0137 % of ANNNNAAN 8-mers with POU1 (OCT1 POU domain), 0.0161 % of ANNNNAAN 8-mers with POU2 (OCT2 POU domain), 0.0109 % of ANNNNAAN 8-mers in experiment [1] and 0.0107 % of ANNNNAAN 8-mers in experiment [2].

Consider ACCTCAAC, for which the binding signal is 0.0129 % of ANNNNAAN 8-mers in experiment [1] and 0.0107 % of ANNNNAAN 8-mers in experiment [2].

As for ACGTGAAA, the binding signal in the experiment with POU1 (OCT1 POU domain) is 0.0374 % of ANNNNAAN 8-mers; with POU2 (OCT2 POU domain), 0.0386 % of ANNNNAAN 8-mers; in experiment [1], 0.0386 % of ANNNNAAN 8-mers; in experiment [2] it was 0.0297 % of ANNNNAAN 8-mers.
